Source: PubChem BioAssay AID1845224 (National Center for Advancing Translational Sciences (NCATS), 2023)
Records with an inconclusive call do not appear. A number with no mark means an inactive call. Activity calls are given as the source filed them. The call rests on the fitted dose curve; in most records, active means well fitted curve in the direction sought with a large enough effect; inconclusive means small, poorly fitted or top-dose-only effect, or another doubt; inactive means no such curve, though single readings can be large or run the other way.

tested on: NanoLuc luciferase (engineered Oplophorus gracilirostris luciferase); assay: Confirmatory Nanoluciferase (NLuc) qHTS assay for identification of artifact compounds.; on activity change, negative = inhibition: % of control where 0% means no effect; details: secreted NLuc in S16 cell medium, luminescence, 5 min; series mostly up to 39 µM; activity change, negative = inhibition: at the top concentration
Method in brief: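 Conditioned medium from NLuc-expressing S16 cells (diluted 1:55) was incubated with compounds for 15 min at room temperature. Nano-Glo substrate (1:100) was then added, and luminescence was read after 5 min.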
Potency means the concentration at half of the fitted maximal effect.

Row | SMILES | Potency | activity change, negative = inhibition [%]
1 | O=C(CCS(=O)(=O)c1nc(-c2ccc3c(c2)OCO3)cc(C(F)(F)F)n1)Nc1ccccc1C(F)(F)F | 12.2 µM (active) | –
2 | CCCCCCCCCCCCCC(=O)N[C@@H](C)[C@H](O)c1ccccc1 | – | -1.06
3 | COc1ccccc1/C=C/c1nc(C#N)c(NCCc2ccccc2)o1 | – | -17.7
4 | CCOC(=O)C1=C(CNCc2ccc(Cl)cc2)NC(=O)NC1c1ccccc1 (stereo unspecified) | – | -27.2
5 | C=C(C)[C@]12C[C@@H](C)[C@@]34OC(Cc5ccccc5)(O[C@@H]1[C@@H]3C=C(COC(=O)Cc1cc(OC)c(O)cc1I)C[C@]1(O)C(=O)C(C)=C[C@@H]41)O2 | – | -8.96
6 | CC(Sc1oc(-c2cccs2)nc1S(=O)(=O)c1ccccc1)c1ccccc1 (stereo unspecified) | – | -16.5
7 | CC1CCN(c2ccc(-c3nc(C(C)C)no3)cc2[N+](=O)[O-])CC1 | – | -3.52
8 | Cc1c(NC(=O)C(C)(C)C)cccc1-c1nc2ccccc2s1 | – | -11.2
9 | CCOC(=O)c1cccc(NC(=O)c2ccc3snnc3c2)c1 | – | -2.68
10 | O=C(OCC#CCSc1nnc(-c2ccc3ccccc3c2)o1)c1ccsc1 | – | -10.1
11 | O=C1c2ccccc2C(=O)N1Cc1ccccn1 | – | -0.535
12 | COc1cccc(C(=O)Nc2ccccc2-c2nnc(-c3ccc(C(C)(C)C)cc3)o2)c1 | – | -10.1
13 | CC(=O)Nc1cc(-c2ccccc2)nn1Cc1cccc(Cl)c1 | – | -0.214
14 | CCCC(=O)Nc1cc2nn(-c3ccccc3)nc2cc1C | – | -5.59
15 | COc1cccc2cc(C(=O)Nc3ccc(F)c(F)c3)c(=O)oc12 | – | -6.18
16 | O=S1(=O)N=C(Oc2ccc(-c3ccccc3)cc2)c2ccccc21 | – | -1.14
